A number with no mark means an inactive call.
Test system: Vero E6 infected with SARS-CoV-2
Assay: inhibition of SARS-CoV-2 cytopathic effect; higher = more antiviral protection, active = above 15
Conditions: 48 h

SMILES	inhibition of SARS-CoV-2 cytopathic effect (1 nM) [%]	inhibition of SARS-CoV-2 cytopathic effect (8.33 nM) [%]	inhibition of SARS-CoV-2 cytopathic effect (100 nM) [%]	inhibition of SARS-CoV-2 cytopathic effect (833.33 nM) [%]	inhibition of SARS-CoV-2 cytopathic effect (10000 nM)
CCC[C@@H]1C[C@@H](C(=O)N[C@@H]([C@H]2O[C@H](SC)[C@H](O)[C@@H](O)[C@H]2O)[C@@H](C)O)N(C)C1 [lincomycin]	1.22	2.66	-0.29	-1.24	-1.36%
COc1cc2c(cc1OC)C1CC(=O)C(CC(C)C)CN1CC2 (stereo not given) [tetrabenazine]	-2.11	0.64	1.22	2.22	0.85%
Cc1cccc(-c2n[nH]cc2-c2ccc(F)c(-c3cnn(CCO)c3)c2)n1	3.99	1.16	-2.29	-0.9	-3.66%
Cc1nc(=O)c2cc(CN(C)c3ccc(C(=O)N[C@@H](CCC(=O)O)C(=O)O)s3)ccc2[nH]1 [raltitrexed]	-0.77	5.47	1.2	-4.47	-1.82%
Nc1cc2c3ccccc3ccc2c2ccccc12 [6-aminochrysene]	1.36	2.29	2.99	-3.94	1.34%
Oc1ccc(OC2CCCCO2)cc1 (stereo not given) [deoxyarbutin]	-1.9	-1.93	-0.6	0.9	-0.71%
CC(C)(CO)[C@@H](O)C(=O)NCCC(=O)O [pantothenic-acid]	0.14	-0.18	0.03	-0.87	2.81%
C=CC(=O)c1ccc2ccccc2c1 [JAK3-inhibitor-V]	-1.46	-1.7	-2.73	-2.88	1.9%
COc1ccccc1N1CCN(CCN(C(=O)C2CCCCC2)c2ccccn2)CC1	-3.64	-4.61	-0.56	3.47	-0.29%
OCCC#Cc1nc(-c2ccc(F)cc2)c(-c2ccncc2)n1CCCc1ccccc1	2.21	-1.75	-1.41	0.51	2.27%
CC(=O)Nc1ccc(OC(C)=O)cc1 [diacetamate]	-0.51	0.65	3.04	0.82	2.03%
COC(=O)C1=C(C)NC(C)=C(C(=O)OCCCN2CCC(c3ccccc3)(c3ccccc3)CC2)[C@@H]1c1cccc([N+](=O)[O-])c1 [dexniguldipine]	1.4	0.16	2.09	-3.36	-4.64%
Cc1c(F)cc(C(=O)NC2CC2)cc1-c1c(F)cn2c(C(C)(C)C)nnc2c1F	-1.55	-0.6	-3.43	0.89	-0.19%
Cc1ncc(CO)c(C=O)c1O [pyridoxal]	4.33	2.21	0.26	-1.64	1.19%
O=C1c2cccc(O)c2C(=O)c2c(O)cccc21 [dantron]	-2.75	-3.39	-1.6	-0.79	0.11%
CC(C)C[C@H](NC(=O)CNC(=O)[C@H](Cc1ccc(O)cc1)NC(=O)[C@H](CO)NC(=O)[C@H](Cc1c[nH]c2ccccc12)NC(=O)[C@H](Cc1cnc[nH]1)NC(=O)[C@@H]1CCC(=O)N1)C(=O)N[C@@H](CCCNC(=N)N)C(=O)N1CCC[C@H]1C(=O)NCC(N)=O [gonadorelin]	-1.95	-2.66	0.47	-1.19	1.93%
Cc1cccc(C)c1NC(=O)[C@@H](C)N [tocainide]	1.21	0.17	-6.26	1.04	-4.59%
Cc1ccsc1C(=CCCN1CCC[C@@H](C(=O)O)C1)c1sccc1C [tiagabine]	1.59	1.98	0.33	-3.02	0.65%
CCS(=O)(=O)N(C)[C@H]1c2cc(C#N)ccc2OC(C)(C)[C@@H]1O [chromanol-293B-(-)-[3R,4S]]	0.15	-2.19	0.8	1.12	-1.64%
CC[N+](C)(CC)CCOC(=O)C(O)(c1ccccc1)C1CCCCC1 (stereo not given) [oxyphenonium]	-1.8	-1.33	-2.81	0.58	-1.5%

SMILES	inhibition of SARS-CoV-2 cytopathic effect (1 nM) [%]	inhibition of SARS-CoV-2 cytopathic effect (8.33 nM) [%]	inhibition of SARS-CoV-2 cytopathic effect (100 nM) [%]	inhibition of SARS-CoV-2 cytopathic effect (833.33 nM) [%]	inhibition of SARS-CoV-2 cytopathic effect (10000 nM)
CCCCCOC(=O)Nc1nc(=O)n([C@@H]2O[C@H](C)[C@@H](O)[C@H]2O)cc1F [capecitabine]	-2.56	0.42	-1.36	-0.59	-1.14%
c1cc(-c2cnn3cc(-c4ccc(N5CCNCC5)cc4)cnc23)c2cccnc2c1	-0.58	-1.57	-4.29	-2.22	6.47%
CC(/C=C1\SC(=S)N(CC(=O)O)C1=O)=C\c1ccccc1 [epalrestat]	-1.25	-1.52	-1.17	1.15	-0.07%
CNC(=O)c1cccc(-c2ccc3c(N4CCOC[C@@H]4C)nc(N4CCOC[C@@H]4C)nc3n2)c1	0.89	-1.74	-1.86	0.43	-2.51%
CCC(CC)C(c1ccc(Nc2nc3ccccc3s2)cc1)n1cncn1 (stereo not given) [talarozole]	3.05	0.68	0.42	1.31	4.15%
Clc1cccc(-n2nnnc2NCc2ccccc2Oc2ccccn2)c1Cl	1.27	-1.76	-3.85	0.18	1.67%
COc1cc2ncnc(Sc3nnc(C)s3)c2cc1OC	-1.42	0.72	3.01	1.54	24.4% (active)
O=C(NCCCN1CCC2(CC1)OCc1ccccc12)[C@H]1CCCN1Cc1ccccc1	-4.44	-4.12	-5.12	-1.81	0.56%
O=C(/C=C/c1ccccc1)NCCO [brolitene]	-0.76	-1.09	-0.6	-2.74	1.92%
C[n+]1ccc(C(=O)NCc2ccccc2)cc1 [enisamium-iodide]	-0.64	7.37	-0.6	4.79	0.11%
CC(=O)Nc1cccc(Nc2ncnc(N3CCC(OCc4ccc(OC(F)(F)F)cc4)CC3)n2)c1C	0.94	-3.45	-5.16	-2.26	1.6%
C[C@H]1CO[C@@H]2Cn3cc(C(=O)NCc4ccc(F)cc4F)c(=O)c(O)c3C(=O)N12	0	1.03	1.79	1.33	-0.84%
CS(=O)(=O)OC[C@H](O)[C@@H](O)COS(C)(=O)=O [treosulfan]	0.41	0.48	-0.46	0.71	1.56%
CN(c1ccc(NC(=O)Nc2ccccc2)cc1)S(=O)(=O)c1cnn(-c2ccc(F)cc2)c1	2.37	2.39	0.06	-1.77	0.18%
CCCCc1nc(-c2ccc(OCCCN(CC)CC)cc2)cn1-c1ccc(Oc2ccc(Cl)cc2)cc1 [azeliragon]	0.74	-0.49	1.43	1.68	-13.2%
COc1c2ccoc2cc2oc(=O)ccc12 [bergapten]	-0.67	-0.91	-2.71	3.76	14.6%
Cc1cccc(NC(=O)c2ccc(C(F)(F)F)cc2C(=O)O)n1	0.74	0.28	1.41	0.88	2.54%
C/C(=N\NC(=S)N1CCC1)c1ccccn1	0.2	0.91	2.65	-1.1	20.1% (active)
COc1ccc2c(c1OC)C(=O)O[C@@H]2[C@H]1c2c(cc3c(c2OC)OCO3)CCN1C [noscapine]	-3	0.3	-0.27	-0.71	-2.79%
CCCCCCCCCCCCCCCC[N+](C)(C)C [cetrimonium]	1.02	-0.39	0.2	-3.96	-18.4%

Source: the supplement of paper PMC13380429
